High-throughput results: PubChem, The Scripps Research Institute Molecular Screening Center
Shown are actives, neighbours in structure and some others; about 3.5% of the full set was active somewhere.
MITF primary – inhibitors of human MITF | O75030 | AlphaScreen MITF homodimerization, bead proximity signal | inhibition, % at 2.6 µM | 650,000 tested, 0.91% active; in the data active means inhibition above about 50%;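 further: 0% = vehicle wells with protein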
Target sequence (O75030 whole entry, looked up): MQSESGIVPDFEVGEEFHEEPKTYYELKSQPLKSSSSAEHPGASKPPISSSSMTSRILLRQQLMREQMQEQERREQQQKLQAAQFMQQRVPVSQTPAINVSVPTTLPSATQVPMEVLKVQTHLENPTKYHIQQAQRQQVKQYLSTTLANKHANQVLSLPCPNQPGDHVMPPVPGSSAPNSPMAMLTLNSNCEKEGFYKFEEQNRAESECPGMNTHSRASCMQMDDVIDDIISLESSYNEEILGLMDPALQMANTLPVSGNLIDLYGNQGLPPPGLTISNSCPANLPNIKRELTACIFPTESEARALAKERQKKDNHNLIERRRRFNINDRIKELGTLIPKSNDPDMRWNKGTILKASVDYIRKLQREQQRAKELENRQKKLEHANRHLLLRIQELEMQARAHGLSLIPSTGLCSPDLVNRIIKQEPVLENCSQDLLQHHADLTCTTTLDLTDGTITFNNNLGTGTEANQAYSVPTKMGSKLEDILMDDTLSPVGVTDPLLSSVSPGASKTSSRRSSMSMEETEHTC
GPR151 activ – activates the human receptor GPR151; Q8TDV0; PathHunter beta-arrestin GPR151 cells, luminescence; activation, % at 11.2 µM; 650,000 tested, 1% active; AID 1508602; in the data active means activation above about 4.9%;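 further: 0% = median of compound wells and 100% = cells with positive control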
FBW7 act – human FBW7 E3 ligase activation, primary screen; 650,000 tested, 0.13% active; AlphaScreen FBW7–phospho-cyclin E peptide binding, activator screen; AID 1259310; Q969H0; normalized activity (activation), % at 26.1 µM; in the data active means normalized activity above about 1.9%;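 further: purified mutant Fbw7 with reduced substrate affinity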
TEAD-YAP block – TEAD-YAP interaction inhibition. HEK-TIYL cells, TEAD-Gal4/YAP UAS-luciferase luminescence. inhibition, % at 9.12 µM. 640,000 tested, 1.4% active; in the data active means inhibition above about 32%;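 further: 0% = median of test compound wells and 100% = reference inhibitor wells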
MITF inh conf – human MITF inhibition, confirmation; shares compounds with MITF primary; AlphaScreen MITF homodimerization, biotin/His-MITF beads; inhibition, % at 2.6 µM; 4,700 tested, 16% active; AID 1259372;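 active means inhibition above a cutoff derived from the DMSO control wells, cut at about 28% in these data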;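 further: 0% = MITF dimer wells with DMSO only; inhibitors lower the bead chemiluminescence by keeping MITF from dimerizing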
AlphaScreen DR – AlphaScreen optical interference, dose response counter-screen | shares compounds with MITF primary | AID 1259373 | 480 tested, 6% active | AlphaScreen optical interference counterscreen, cell-free | IC50, µM; call rule not given here
AS interf ctr – AlphaScreen optical interference, counter-screen. shares compounds with MITF primary. LysRS AlphaScreen counterscreen, signal interference, triplicate. inhibition, % at 2.6 µM. 4,700 tested, 7.6% active. AID 1259376;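 active means inhibition above a cutoff derived from the DMSO control wells, cut at about 30% in these data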
An asterisk follows results filed as active; · = no result shown.

SMILES | MITF primary | GPR151 activ | FBW7 act | TEAD-YAP block | MITF inh conf | AS interf ctr | others
O=C(Nc1cccc(-c2ccc(N3CCCCCC3)nn2)c1)c1cccs1 | -6 | -1 | 0 | -42 | · | ·
COc1ccc(C(C)=O)cc1CSc1nc(NC2CCCCC2)c2ccccc2n1 | 80* | 1 | 0 | -2 | 0 | -1
CCN1CCN(CCCOc2ccc(CCC(C)=O)cc2)CC1 | 56* | 2 | 0 | -1 | 13 | 16
O=C(CCS(=O)(=O)c1ccccc1)Nc1ccc(NC(=O)c2ccco2)cc1 | 1 | 1 | 0 | -19 | · | ·
CCN(CC(=O)NC(C)C)C(=O)c1cc(F)cc(F)c1 | -1 | 4 | 0 | -1 | · | ·
CNC(=O)c1nnc(-c2ccccc2)o1 | 78* | -1 | 0 | -6 | -4 | -10
C/C(=N\NC(=O)Cc1cc(=O)[nH][nH]1)c1ccco1 | 59* | -1 | 0 | 7 | 56* | 4 | AlphaScreen DR=>6.5
CN1C(=O)C2ON(c3ccc(Cl)cc3)C(c3ccccc3)C2C1=O (stereo not given) | 6 | -1 | 0 | 11 | · | ·
O=C(CN1CCCCC1)Nc1c2c(nc3ccccc13)CCC2 | 53* | -1 | 0 | 2 | 17 | 16
CCc1ccc(NC(=O)CSc2nnc(-c3ccncc3)n2CCCN(C)C)cc1 | 88* | -1 | 0 | 3 | 8 | 12
COc1ccc(S(=O)(=O)N2CCC(N3CCOCC3)CC2)cc1 | 54* | 1 | 0 | 3 | 8 | 9
CN1CC(=O)N2CCN(C(=O)c3ccccc3Cl)C[C@@H]2C1=O | 54* | 0 | 1 | 8 | -2 | -4
CC(C)=CCN1CCNC(=O)C1CC(=O)NCCc1ccco1 (stereo not given) | 15 | 0 | 0 | -1 | · | ·
Brc1ccc(-c2nnc3sc(CN4CCCCC4)cn23)cc1 | 67* | 1 | 1 | -20 | -2 | -3
COc1cc2nc(-c3ccc(N(C)C)cc3)n(C)c2cc1OC | 3 | 0 | 0 | -71 | · | ·
COc1ccc2c(c1)C[C@@H](C(=O)Nc1ccc(-c3ccncc3)cc1OCCN1CCCC1)CO2 | 15 | -2 | 0 | -5 | · | ·
COc1ccc(Cc2cnc(NC(C)=O)s2)cc1 | 0 | -1 | 0 | -29 | · | ·
CN(c1ccc(C(=O)N2CCC(C(N)=O)CC2)cc1)S(=O)(=O)c1ccc(Cl)cc1 | -3 | 2 | 0 | 4 | · | ·
COC(=O)C1=C2N(C)c3ccccc3N2C(=O)NC1(c1ccc(OC)cc1)C(F)(F)F (stereo not given) | -1 | 3 | 0 | 8 | · | ·
CCCS(=O)(=O)N1CCN(Cc2cc(Br)ccc2OC)CC1 | 54* | -1 | 0 | 18 | 8 | 16
CCOc1c(Br)ccc2c1sc1nc[nH]c(=O)c12 | -1 | 0 | 0 | 4 | · | ·
COc1cc(C2C(C(N)=O)=C(C)Nc3ncnn32)cc(OC)c1OC (stereo not given) | -1 | 1 | 0 | 6 | · | ·
CCN1CCN(CCOCCOc2ccc(F)cc2)CC1 | 70* | 0 | 0 | 8 | 32* | 10 | AlphaScreen DR=>6.5
COCCOC(=O)c1c(C)oc2cc(C)c(NS(=O)(=O)c3cccs3)cc12 | 11 | 3 | 0 | 21 | · | ·
COc1cc(N)cc2sc(NC(C)=O)nc12 | 4 | 1 | 0 | -23 | · | ·
SMILES | MITF primary | GPR151 activ | FBW7 act | TEAD-YAP block | MITF inh conf | AS interf ctr | others
O=C(O)c1cccc(-n2cccc2/C=C2/NC(=O)N(c3ccc(Cl)cc3)C2=O)c1 | 61* | 0 | 0 | -8 | 36* | 10 | AlphaScreen DR=>6.5
O=C(c1ccncc1)N1C2C=CC(C2)C1(C(F)(F)F)C(F)(F)F (stereo not given) | 68* | 0 | 0 | 0 | 59* | -6 | AlphaScreen DR=>6.5
COc1ccc(-c2nc(NCCN(C(C)C)C(C)C)c3ncn(-c4ccsc4)c3n2)cc1 | -8 | -1 | 0 | 7 | · | ·
O=C(CSc1cc(Cl)nc(Cl)c1)NN1CCOCC1 | 7 | -2 | 0 | -6 | · | ·
O=C1NC(=O)/C(=C\c2cccn2-c2ccc(C(=O)O)cc2)N1 | 66* | -1 | 0 | 13 | 9 | -5
O=C(CN1C(=O)c2ccccc2C1=O)NC1CCCCC1 | 53* | 1 | 0 | -1 | -2 | 4
Cc1cc(NC(=O)c2ccccc2)ccc1-c1cc2ccccc2oc1=O | 6 | -2 | 1 | -1 | · | ·
O=C(NCc1ccco1)C(=O)N/N=C/c1ccccc1[N+](=O)[O-] | 11 | 0 | 0 | -5 | · | ·
CC1CN(Cc2ccc(F)cc2F)CC(C)O1 (stereo not given) | 65* | 0 | 0 | -3 | 0 | 9
O=C(NNC(=S)NCc1ccco1)c1ccccn1 | 117* | -2 | -2 | 10 | 46* | 67*
O=C(CN1CCCN(CC(=O)NCc2ccccc2)CC1)NCc1ccccc1 | 93* | 0 | 0 | -9 | 4 | -2
CCCNc1ncnc2nc(Nc3ccc(N4CCOCC4)cc3)[nH]c12 | -1 | 1 | 0 | -3 | · | ·
CN(C)CCCN1C(=O)C(=O)/C(=C(\O)c2ccccc2)C1c1ccco1 (stereo not given) | 75* | 0 | 0 | -1 | -4 | -12
O=[N+]([O-])c1ccccc1CN1CCN(Cc2ccccn2)CC1 | 69* | 0 | 0 | 5 | 2 | 1
CCOC(=O)c1ccc(NC(=O)c2cn(CCC#N)nc2-c2ccc(F)cc2)cc1 | 2 | 0 | 0 | 1 | · | ·
O=S(=O)(c1ccccc1)N1CCN(C2CCCCCC2)CC1 | 59* | 1 | 0 | -4 | -14 | -2
CC(=O)C1=C(O)C(=O)N(CCN2CCOCC2)C1c1ccc(F)cc1 (stereo not given) | 2 | 0 | 0 | -4 | · | ·
COc1cc(CN2CCN(S(=O)(=O)c3ccc(F)cc3)CC2)cc(OC)c1OC | 52* | 2 | 0 | 6 | -2 | 7
O=C(Nc1ccc(S(=O)(=O)N2CCCCC2c2cccnc2)cc1)c1ccc(S(=O)(=O)N2CCCC2)cc1 (stereo not given) | 18 | 0 | 0 | 26 | · | ·
Cc1[nH]c(=O)[nH]c1C(=O)CCCCC(=O)O | 121* | 1 | 0 | 8 | 113* | 95*
COc1ccccc1CN1CCN(C/C=C/c2ccccc2)CC1 | 69* | 1 | 0 | -2 | 8 | 6
COc1cccc(NC(=O)CSc2nc3c(sc(=S)n3Cc3ccco3)c(=O)n2-c2ccc(F)cc2)c1 | -2 | 0 | 0 | 6 | · | ·
CC(C)c1cccc(OCCOCCNC(C)(C)C)c1 | 67* | 2 | 0 | 14 | 15 | 12
Oc1ccc2c(c1)C1CCCC1(N1CCOCC1)O2 (stereo not given) | 70* | 1 | 0 | 8 | 73* | -2 | AlphaScreen DR=>6.5
COc1ccc(CCNc2nc(-c3sc(C)nc3C)cs2)cc1OC | 71* | -1 | 0 | -10 | 11 | 14
COc1ccc(CN2CCC(C(=O)NC3CCCCCC3)CC2)cc1OC | -9 | 0 | 0 | -2 | · | ·
